# Assay results: the OligoGym collection
# Target: FER1L6
# Experiment: pooled miR-30 sensor sort-seq; sequence = guide strand
# Details: shRNA
# Further: reference of the scale not given here.
row,Sequence,sensor-assay potency score (higher = more potent)
1,TAGAGTCTCACATAGAATCTGG,-0.448
2,TTTGTCTCCATCCTGTTCGTTG,-0.562
3,TTCTTCTATACTTTCTTCCAGG,-0.684
4,TTAGTCAACAGTTTTGATCTTC,0.643
5,TTCTTCTGCTGTAACTAGGTGG,-0.362
6,TTTTCTGGTACAATCTCCGGGG,0.181
7,TTTTTCTGGTACAATCTCCGGG,0.00268
8,TTGCTTGCACAGACCAACCAGC,-0.415
9,TAAAATGACATCTTCAGTGTTC,0.481
10,TAGCGAATCTGAAATATCGTGC,0.395
11,TAACTTTTTCTTCTGCTGCTGA,0.239
12,TTGACTATCTTTCGCAGCCTTG,-0.891

# Target: FEZ1
# Experiment: as above
# Details: shRNA
row,Sequence,sensor-assay potency score (higher = more potent)
1,TTGCTCAGTGACCTCCTGCAGC,-0.806
2,TAGTCTTAAGAGTATAAGCTGT,-0.799
3,TTTAAATACATGTCGGAGGTTA,0.312
